Measured values published in PubChem BioAssay (NCI).
The panel holds about 83,000 compounds, 20% with a hit somewhere; the sample as a whole holds those more often.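 Activity criterion: percent growth below 10, measured after cells in 96-well plates were exposed to a single compound concentration for 48 hours.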 The source made the active and inactive calls.

Legend:
Test in all cases: NCI-60 one-dose screen, 48 h (100 = growth as untreated, 0 = no growth, -100 = all killed)
Settings in all cases: 10 µM unless noted
[1] = tested on: T-47D breast
[2] = tested on: BT-549 breast
[3] = tested on: MDA-MB-435 melanoma
[4] = tested on: SW-620 colon
[5] = tested on: MCF7 breast
[6] = tested on: HCT-116 colon
[7] = tested on: HCC-2998 colon
[8] = tested on: KM12 colon

Measured: growth

CC(C)CC(NC(=O)CN(Cc1ccccc1)S(C)(=O)=O)C(=O)O (configuration not stated)
inactive: [1] 82% | [2] 118% | [3] 94.2% | [4] 108% | [5] 90.5% | [6] 100% | [7] 95% | [8] 98.6%

COc1ccc(Nc2nnc(SCc3ccccc3F)s2)cc1
inactive: [1] 85.8% | [2] 118% | [3] 99% | [4] 109% | [5] 90.6% | [6] 103% | [7] 106% | [8] 94.6%

COc1cc(C2CC(c3cc(OC)c(OCCCOc4ccc(-n5c(/C=C/c6ccccc6)nc6ccccc6c5=O)cc4)c(OC)c3)=NO2)cc(OC)c1OC (configuration not stated)
inactive: [1] 108% | [2] 118% | [3] 110% | [4] 104% | [5] 97.4% | [6] 106% | [7] 105% | [8] 122%

CCCCCCCCCCCCCCCCCCOc1ccc(CC(=O)OCC[N+]2(C)CCCC2)cc1
inactive: [1] 95.5% | [2] 123% | [3] 100% | [4] 95% | [5] 90.9% | [6] 92% | [7] 104% | [8] 101%

O=S(=O)(NCCCNc1cc(-c2c(-c3cccc(O)c3)nc3sccn23)ccn1)c1cccc(Cl)c1
active: [1] 6.58%
inactive: [2] 21.5% | [3] 27.4% | [4] 48.4% | [5] 55.5% | [6] 33.5% | [7] 58.2% | [8] 32.4%

O=C(Nc1ccccc1-c1nc2ccccc2c(=O)[nH]1)c1cc2ccccc2[nH]1
inactive: [1] 70.1% | [2] 85.3% | [3] 106% | [4] 94.2% | [5] 68% | [6] 83.5% | [7] 104% | [8] 88.2%

O=C(N/N=C/C=C/c1ccc([N+](=O)[O-])o1)c1cc2ccccc2cc1O
active: [1] -65.5% | [2] -9.91% | [3] -24.2% | [4] -75.6% | [5] -61.3% | [6] -92.8% | [7] -100% | [8] -67.3%

COc1cc(C2NC(=O)c3ccccc3N2)ccc1OCCCCCOc1c(OC)cc(C2=NOC(c3cc(OC)c(OC)c(OC)c3)C2)cc1OC (configuration not stated)
active: [2] 1.13%
inactive: [1] 39.8% | [3] 23.3% | [4] 92.8% | [5] 32.3% | [6] 60% | [7] 80.5% | [8] 91.2%

COc1ccc(-c2nc3c(c(=O)n2C(C)=O)C(c2ccc(Cl)cc2)c2sc4c(Cl)cccc4c2O3)cc1 (configuration not stated)
inactive: [1] 11.9%
active: [2] -26.9% | [3] 0.072% | [4] -17.5% | [5] 4.61% | [6] -58.6% | [7] -34.5% | [8] -8.16%

CCN(CC)c1ccc2nc3c4ccccc4c(=NC(=O)c4ccccc4-c4c5ccc(N(CC)CC)cc5[o+]c5cc(N(CC)CC)ccc45)cc-3oc2c1
active: [3] -86.2% | [4] -38.7% | [5] -87.6% | [6] -26.8% | [8] -3%
inactive: [1] 63.6% | [2] 60.1% | [7] 15.9%

c1ccc2cc3nc4cc5ccccc5cc4nc3cc2c1
inactive: [1] 94.3% | [2] 105% | [3] 119% | [4] 84.1% | [5] 81.9% | [6] 72.3% | [7] 96.4% | [8] 85.4%

CCN(CC)CCCCCCNc1cc(OC)c(Cl)c2cccnc12
inactive: [1] 81.4% | [2] 93.5% | [3] 14.7% | [4] 81.2% | [5] 66.7% | [6] 70.8% | [7] 82.1% | [8] 76.9%

C=C1C(=O)O[C@H]2[C@H]1CC/C(COC(=O)C(=O)c1cn(C)c3ccc(OC)cc13)=C\CC[C@@]1(C)O[C@@H]21
active: [1] -55.3% | [2] -79.1% | [3] -79.2% | [4] -63.6% | [5] -34.8% | [6] -95.1% | [7] -65.3% | [8] -65%

COC(=O)[C@]12CC[C@@H](C)[C@H](C)[C@@H]1C1=CC[C@@H]3[C@@]4(C)C(C=O)=C[C@@](C)(COC(=O)/C=C/c5ccccc5)[C@@H]4[C@H](O)C[C@@]3(C)[C@]1(C)CC2
inactive: [5] 10.6%
active: [1] -6.88% | [2] -7.43% | [3] -6.08% | [4] 5.68% | [6] -72.5% | [7] -29.9% | [8] 6.25%

CC1(C)CC(=O)C2=C(C1)N(c1ccc(OC(F)(F)F)cc1)C(N)=C(C#N)C2c1ccc(Cl)cc1 (configuration not stated)
inactive: [1] 79.1% | [2] 109% | [3] 93.1% | [4] 101% | [5] 86% | [6] 68.4% | [7] 94.7% | [8] 86.9%

Cc1ccc(-c2cc3c(cc2O)C2CCCCC2(N2CCOCC2)O3)cc1 (configuration not stated)
inactive: [1] 85% | [2] 95.4% | [3] 98.4% | [4] 117% | [5] 88.5% | [6] 97.3% | [7] 106% | [8] 109%

O=C(Nc1ccccc1)Nc1cccc(Oc2nnc(Cl)c3ccccc23)c1
inactive: [2] 47.7% | [3] 48.6% | [4] 73.4% | [6] 10.6% | [7] 52.8% | [8] 43.6%
active: [1] -18% | [5] -4.15%

CC/C=C1/C(=O)C=C[C@@H]1C/C=C\CCCC(=O)O
inactive: [1] 71.8% | [2] 76.5% | [3] 54.1% | [4] 43.5% | [5] 19.8% | [6] 35.5% | [7] 95.1% | [8] 63.4%

Cc1cc(NCc2cc(Nc3ccnc4cc(Cl)ccc34)ccc2F)nc(N2CCCC2)n1
inactive: [2] 58.1% | [8] 12%
active: [1] -59.7% | [3] -94.7% | [4] -1.87% | [5] -14.1% | [6] -53.5% | [7] -67.9%

COC(=O)c1ccc(CSc2nnc(-c3c(C)nc4ccc(C)cn34)o2)cc1
inactive: [1] 89.4% | [2] 100% | [3] 102% | [4] 108% | [5] 85.9% | [6] 99.3% | [7] 87% | [8] 110%

COc1ccc(-c2nc(SCCC(C)C)nc(N/N=C\c3cccc(Cl)c3)c2C#N)cc1
inactive: [1] 59.7% | [2] 85.5% | [3] 88.5% | [4] 54.4% | [5] 73.3% | [6] 33.3% | [7] 92.2% | [8] 90.6%

O=C(CC(SCc1ccccc1)c1ccccc1)c1ccccc1 (configuration not stated)
inactive: [1] 74.7% | [2] 94% | [3] 84.6% | [4] 83.5% | [5] 14.6% | [6] 37.2% | [7] 99.9% | [8] 84.8%

N#CC1=C(c2ccc(Br)cc2)NC(SCC(=O)c2ccc(Br)cc2)NC1=O (configuration not stated)
inactive: [1] 92.8% | [2] 99.1% | [3] 103% | [4] 101% | [5] 101% | [6] 96.5% | [7] 106% | [8] 101%

CCc1c2c(nc3ccc(OC(=O)NCc4ccc(B5OC(C)(C)C(C)(C)O5)cc4)cc13)-c1cc3c(c(=O)n1C2)COC(=O)[C@]3(O)CC
active: [1] 4.82% | [2] 4.12% | [3] -35.2% | [4] 8.04% | [5] 2.39% | [6] 2.81% | [7] -8.14% | [8] -5.38%

CC(C)=C[C@@H]1c2c(c3ccccc3n(C)c2=O)O[C@H]2c3c(c4ccccc4n(C)c3=O)OC(C)(C)[C@@H]12
inactive: [1] 57.7% | [2] 54.7% | [3] 83.9% | [4] 89.9% | [5] 69.8% | [6] 81.6% | [7] 82.7% | [8] 89.1%

O=C(O)c1ccc2c(c1)CCC2
inactive: [1] 106% | [2] 96.6% | [3] 115% | [4] 108% | [5] 100% | [6] 105% | [7] 115% | [8] 113%

CCc1ccccc1NC(=O)/C(C#N)=C/c1ccc(OC)cc1
inactive: [1] 88.7% | [2] 112% | [3] 110% | [4] 94.4% | [5] 106% | [6] 89.1% | [7] 98.1% | [8] 91.4%

Cc1cccc(-c2nc(N(C)c3ccc4ncsc4c3)c3ccccc3n2)n1
inactive: [1] 60.6% | [2] 87.1% | [4] 57.9% | [5] 45% | [6] 65.2% | [7] 84.2% | [8] 55.4%
active: [3] -3.29%

Cc1ccc2nc(NC(=O)CSc3nc(Nc4ccc([N+](=O)[O-])cc4)c(C#N)c(-c4ccccc4)n3)sc2c1
inactive: [2] 91.1% | [3] 107% | [4] 105% | [5] 87.1% | [6] 89.5% | [7] 102% | [8] 101%
active: [1] -58.4%
